# Reference: PubChem BioAssay
# Values joined by “and” are separate entries in the source; they are usually repeats but may differ in a detail not shown here. Equal entries are not always repeated. Results filed as inconclusive are left out. Active and inactive are the calls of the source. Rule as the data show it, unless noted: active = inhibition above about 80%; inactive = the rest.
# Tests used:
# [1] = target: ATP-dependent translocase ABCB1 (Homo sapiens) (UniProt P08183); experiment: MDR1 (ABCB1) efflux transporter inhibition, cell-based (AID 377; in the data active = fluorescence slope change above about 50%); settings: MDR1-expressing cells, fluorescent substrate accumulation slope; stronger effect = higher value; concentration not given here
# ATP-dependent translocase ABCB1 (Homo sapiens), sequence (P08183 whole entry, looked up): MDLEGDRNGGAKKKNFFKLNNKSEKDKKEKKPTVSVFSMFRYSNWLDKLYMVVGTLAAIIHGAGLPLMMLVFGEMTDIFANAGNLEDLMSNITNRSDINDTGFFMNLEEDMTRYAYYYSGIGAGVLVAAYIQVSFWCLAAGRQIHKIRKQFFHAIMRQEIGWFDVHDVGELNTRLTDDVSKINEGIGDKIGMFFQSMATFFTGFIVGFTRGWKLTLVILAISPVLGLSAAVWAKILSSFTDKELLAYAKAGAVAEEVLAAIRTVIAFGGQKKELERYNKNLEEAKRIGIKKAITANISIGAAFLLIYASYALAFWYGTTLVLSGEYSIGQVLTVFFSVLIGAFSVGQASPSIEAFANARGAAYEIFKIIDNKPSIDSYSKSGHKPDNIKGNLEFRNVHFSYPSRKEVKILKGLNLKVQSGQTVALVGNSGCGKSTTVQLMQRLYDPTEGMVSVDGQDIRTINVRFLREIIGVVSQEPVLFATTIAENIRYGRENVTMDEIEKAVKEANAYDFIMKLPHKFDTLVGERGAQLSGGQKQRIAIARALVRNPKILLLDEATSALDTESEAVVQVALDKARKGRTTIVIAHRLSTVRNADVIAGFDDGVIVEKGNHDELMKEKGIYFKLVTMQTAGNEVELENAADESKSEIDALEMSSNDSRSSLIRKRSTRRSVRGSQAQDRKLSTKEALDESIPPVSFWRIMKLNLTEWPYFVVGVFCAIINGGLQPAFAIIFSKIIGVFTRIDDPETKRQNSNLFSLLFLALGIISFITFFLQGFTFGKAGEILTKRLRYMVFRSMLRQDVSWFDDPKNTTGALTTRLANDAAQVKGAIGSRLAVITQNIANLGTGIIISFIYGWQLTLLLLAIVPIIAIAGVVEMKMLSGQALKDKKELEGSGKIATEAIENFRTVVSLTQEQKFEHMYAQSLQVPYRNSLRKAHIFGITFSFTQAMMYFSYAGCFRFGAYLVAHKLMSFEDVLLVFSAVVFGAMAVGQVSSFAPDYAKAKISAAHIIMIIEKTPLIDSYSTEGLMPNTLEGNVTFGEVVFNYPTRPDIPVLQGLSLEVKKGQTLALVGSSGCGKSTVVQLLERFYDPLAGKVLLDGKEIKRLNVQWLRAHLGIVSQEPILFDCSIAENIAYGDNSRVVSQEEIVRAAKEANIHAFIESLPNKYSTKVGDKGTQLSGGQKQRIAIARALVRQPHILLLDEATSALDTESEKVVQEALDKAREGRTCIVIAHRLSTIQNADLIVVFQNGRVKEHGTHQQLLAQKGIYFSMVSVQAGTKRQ
# [2] = hESC survival regulators, cell-based (AID 493140; call rule not given here;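 also: cells exposed to compounds for four days before counting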); settings: human embryonic stem cell survival screen; stronger effect = higher value
# [3] = sensitizers of A549 cells to miR-34 induction, primary screen, imaging, A549 dox-inducible miR-34, nuclei and caspase counts (AID 1347080;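 active = compounds whose cell count with miR-34 switched on is under 0.7 times the count with it off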); settings: A549 miR-34 inducible, Hoechst nuclei count, 48 h
# [4] = circadian clock period modulators, cell-based, LOPAC library, luminescence reporter (AID 2774; call rule not given here;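 also: values are relative to mean of DMSO wells on each plate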); settings: circadian reporter cells, at 7 µM, actives lie on both sides
# [5] = liver-stage malaria parasite growth inhibition, primary screen, cell-based, HepG2, luciferase luminescence, HepG2 viability (AID 624349; in the data active = parasite load remaining mostly below about 12%, no sharp cut-off; inactive = mostly above about 10%;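 also: 100% = mean of DMSO negative control wells on the same plate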); settings: P. berghei liver stage in HepG2, luciferase luminescence, concentration not given here; parasite load remaining: stronger effect = lower value; viability: measured here: HepG2 viability without parasites
# [6] = LFS_MB_P medulloblastoma growth inhibition, cell-based, chromothripsis tumors, cisplatin or BGB combos (AID 1671449); settings: LFS_MB_P medulloblastoma cells;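 also: cells exposed for 96 hours; 0% = vehicle DMSO and 100% = killing by high DMSO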
# [7] = HDN33 neuroblastoma growth inhibition, cell-based, chromothripsis tumors, cisplatin or BGB combos (AID 1671450); settings: HDN33 neuroblastoma cells, stronger effect = higher value;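 also: cells exposed to compound for four days; 0% = vehicle DMSO and 100% = cell killing by high DMSO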
# [8] = ICB984 medulloblastoma cell growth inhibition, synergistic combos for chromothripsis tumors, cisplatin or BGB combos (AID 1671451; call rule not given here;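 also: cells exposed for 96 hours before readout; 0% = vehicle DMSO and 100% = killing by high DMSO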); settings: ICB984 medulloblastoma cells, drug combinations, stronger effect = higher value
# [9] = LFS_MB_1R medulloblastoma cell growth inhibition, synergistic combos for chromothripsis tumors, cisplatin or BGB combos (AID 1671452); settings: LFS_MB_1R medulloblastoma cells, stronger effect = higher value;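 also: cells exposed for 96 hours before readout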
# [10] = HTB85 osteosarcoma cell growth inhibition, synergistic combos for chromothripsis tumors, BGB or cisplatin IC20 combos (AID 1671453); settings: HTB85 osteosarcoma cells, drug combinations, stronger effect = higher value;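 also: cells exposed for 96 hours before readout; 0% = vehicle DMSO and 100% = high DMSO killing control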
# [11] = CRL2098 osteosarcoma cell growth inhibition, synergistic combos for chromothripsis tumors, BGB or cisplatin IC20 combos (AID 1671454); settings: CRL2098 osteosarcoma cells, drug combinations, stronger effect = higher value;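 also: cells exposed for 96 h before readout; 0% = vehicle DMSO and 100% = killing by high DMSO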
# [12] = HD-MB03 medulloblastoma cell growth inhibition, synergistic combos for chromothripsis tumors, BGB or cisplatin IC20 combos (AID 1671455; in the data active = inhibition above about 83%;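 also: 0% = vehicle DMSO and 100% = high DMSO as cytotoxic control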); settings: HD-MB03 medulloblastoma cells, stronger effect = higher value
# [13] = UWB1.289 ovarian carcinoma cell growth inhibition, synergistic combos for chromothripsis tumors, BGB or cisplatin combos (AID 1671456); settings: UWB1.289 ovarian carcinoma cells, stronger effect = higher value;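 also: cells exposed to compound for four days; 0% = vehicle DMSO and 100% = killing by high DMSO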
# [14] = LFS_MB_2R medulloblastoma cell growth inhibition, synergistic combos for chromothripsis tumors, cisplatin combos (AID 1671457); settings: LFS_MB_2R medulloblastoma cells, stronger effect = higher value;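 also: cells exposed to compound for four days before readout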
# [15] = MDA-MB-436 breast carcinoma cell growth inhibition, synergistic combos for chromothripsis tumors, BGB or cisplatin combos (AID 1671458; call rule not given here;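 also: cells exposed for 96 hours; 0% = vehicle DMSO and 100% = killing by high DMSO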); settings: MDA-MB-436 breast carcinoma growth inhibition, drug combinations, stronger effect = higher value
# [16] = UWB1.289_BRCA1 ovarian cancer growth, cell-based, BGB or cisplatin combinations (AID 1671459); settings: UWB1.289 BRCA1 ovarian carcinoma, drug combinations, stronger effect = higher value
# [17] = human astrocyte viability loss, single and combined drugs, cytotoxicity control for chromothriptic childhood tumor combination screen, cell-based, BGB or cisplatin IC20 combos (AID 1671460); settings: Human astrocytes, drug combinations, stronger effect = higher value;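 also: cells exposed to compounds for 96 hours before viability readout; 0% = vehicle and 100% = killing control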
# [18] = growth inhibition of BT084 medulloblastoma cells, cell-based, ICGC_MB145, cisplatin and BGB IC40 combos (AID 1671461); settings: drug combinations, stronger effect = higher value;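 also: cells exposed to drugs for 96 hours; 0% = vehicle DMSO and 100% = high DMSO full killing control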
# [19] = growth inhibition of RCMB18 medulloblastoma cells, cell-based, cisplatin and BGB IC40 combos (AID 1671462); settings: stronger effect = higher value;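 also: cells exposed to compound for four days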
# [20] = growth inhibition of CRL1545 osteosarcoma cells, cell-based, cisplatin and BGB IC20 combos (AID 1671464); settings: stronger effect = higher value;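 also: cells exposed to compound for 96 hours before readout; 0% = vehicle DMSO and 100% = high DMSO killing control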
# [21] = stronger effect = lower value, cell number ratio, induced over uninduced
# [22] = measured here: relative caspase fold change +Dox/-Dox
# [23] = measured here: total cells with miR-34 induction, stronger effect = lower value
# [24] = measured here: total cells without miR-34 induction
# [25] = measured here: combination with BGB IC40, at 0.05 µM
# [26] = measured here: with BGB IC20 combination, at 0.5 µM
# [27] = measured here: with cisplatin IC20 combination, at 0.5 µM
# [28] = measured here: combination with cisplatin, at 0.5 µM
# [29] = measured here: combination with cisplatin, at 5 µM
compound,measurement,setting,value
CC[C@@]1([C@@H]2O[C@@H]([C@H]3O[C@@](O)(CO)[C@H](C)C[C@@H]3C)C[C@@H]2C)CC[C@H]([C@]2(C)CC[C@]3(C[C@H](O)[C@@H](C)[C@@H]([C@@H](C)[C@@H](OC)C(C)C(=O)O)O3)O2)O1 (stereo partly specified),fluorescence slope change,[1],168% (active)
same,survival,[2],0.417 (inactive)
same,fold change,[3]; [21],1.05 (inactive)
same,fold change,[3]; [22],1.84
same,cell count,[3]; [23],1810
same,cell count,[3]; [24],1730
CCSC(N)=Nc1ccc(C(F)(F)F)cc1,period change,[4],0.125 h (inactive)
same,fold change,[3]; [21],1.02 (inactive)
same,fold change,[3]; [22],0.833
same,cell count,[3]; [23],5930
same,cell count,[3]; [24],5830
COC(=O)C1=CO[C@@H](C)[C@H]2CN3CCc4c([nH]c5ccccc45)[C@@H]3C[C@H]12,fluorescence slope change,[1],76.8% (active)
same,survival,[2],10.5 (inactive)
same,parasite load remaining,[5],108% (inactive) and 62.6% (inactive)
same,viability,[5],97.4% and 74.1%
same,fold change,[3]; [21],0.773 (inactive)
same,fold change,[3]; [22],1.63
same,cell count,[3]; [23],5880
same,cell count,[3]; [24],7600
Nc1ccccc1NC(=O)CCCCCCC(=O)Nc1ccccc1,fold change,[3]; [21],1.01 (inactive)
same,fold change,[3]; [22],0.802
same,cell count,[3]; [23],5630
same,cell count,[3]; [24],5580
same,inhibition,"[6]; at 0.5 µM, stronger effect = higher value",-12.9% (inactive) and -25.1% (inactive)
same,inhibition,"[6]; measured here: combination with BGB IC20, at 0.005 µM",-23.2% and 0.813%
same,inhibition,"[6]; measured here: combination with BGB IC40, at 0.005 µM",83.8% and -29.2%
same,inhibition,[6]; [25],-12.1% and -1.18%
same,inhibition,"[6]; measured here: combination with cisplatin, at 0.5 µM, stronger effect = higher value",-8.88% and -35.8%
same,inhibition,"[6]; measured here: combination with cisplatin, at 5 µM, stronger effect = higher value",46.8% and 54.9%
same,inhibition,"[7]; BGB combo, at 5 µM",20.6% and 28.7%
same,inhibition,[7]; at 0.5 µM,5.22% (inactive) and 5.82% (inactive)
same,inhibition,"[7]; cisplatin combo, at 5 µM",39.9% and 36.6%
same,inhibition,[7]; [26],3.82% and 0.196%
same,inhibition,[7]; [27],11.3% and -1.37%
same,inhibition,"[7]; single agent, at 5 µM",23.6% and 28%
same,inhibition,"[8]; BGB IC20 combo, at 0.005 µM",-17.1% and -28%
same,inhibition,"[8]; BGB IC40 combo, at 0.005 µM",-32.5% and -14.2%
same,inhibition,"[8]; BGB IC40 combo, at 0.05 µM",-14.5% and 9.77%
same,inhibition,[8]; at 0.5 µM,-15.5% (inactive) and -30% (inactive)
same,inhibition,"[8]; cisplatin combo, at 0.05 µM",-20.4% and 6.2%
same,inhibition,"[8]; cisplatin combo, at 0.5 µM",-17.3% and -48.3%
same,inhibition,"[8]; cisplatin combo, at 5 µM",-18.3% and -14.7%
same,inhibition,"[8]; measured here: 5 uM single agent, at 5 µM",-14.3% and -5.49%
same,inhibition,[9]; at 0.5 µM,-20.2% (inactive) and -14.9% (inactive)
same,inhibition,[9]; [25],-18.8% and -20.1%
same,inhibition,[9]; [28],-21.4% and -9.37%
same,inhibition,[9]; [29],34.7% and 36.3%
same,inhibition,[10]; at 0.5 µM,1.45% (inactive) and -7.23% (inactive)
same,inhibition,"[10]; measured here: with BGB IC20, at 0.5 µM",2.99% and -6.61%
same,inhibition,"[10]; measured here: with BGB IC20, at 5 µM",19.2% and 7.94%
same,inhibition,"[10]; measured here: with cisplatin IC20, at 0.5 µM",-1.97% and -10.6%
same,inhibition,"[10]; measured here: with cisplatin IC20, at 5 µM",29.1% and 24.4%
same,inhibition,"[10]; single agent, at 5 µM",11.1% and 13.2%
same,inhibition,[11]; at 0.5 µM,-31.9% (inactive) and -38.7% (inactive)
same,inhibition,"[11]; measured here: combination with BGB at IC20, at 0.5 µM",-43.5% and -26.6%
same,inhibition,"[11]; measured here: combination with cisplatin at IC20, at 0.5 µM",-10.1% and -25.3%
same,inhibition,[12]; at 0.5 µM,-7.05% (inactive) and -2.46% (inactive)
same,inhibition,"[12]; measured here: combo with BGB at IC20, at 0.5 µM",-17.3% and -8.59%
same,inhibition,"[12]; measured here: combo with cisplatin at IC20, at 0.5 µM",-8.12% and 7.03%
same,inhibition,[13]; at 0.5 µM,-2.22% (inactive) and -4.15% (inactive)
same,inhibition,"[13]; measured here: inhibition with BGB combination, at 0.05 µM",-17% and -12.6%
same,inhibition,"[13]; measured here: inhibition with cisplatin combination, at 0.05 µM",-16.5% and -4.91%
same,inhibition,[14]; at 0.5 µM,-23.5% (inactive) and -15.8% (inactive)
same,inhibition,[14]; [28],-37.7% and -10.7%
same,inhibition,[14]; [29],7.67% and 25.4%
same,inhibition,[15]; at 0.5 µM,-14.6% (inactive) and -1.03% (inactive)
same,inhibition,"[15]; measured here: BGB combination, at 0.5 µM",-7.46% and 0.27%
same,inhibition,"[15]; measured here: BGB combination, at 5 µM",5.07% and 2.02%
same,inhibition,"[15]; measured here: cisplatin combination, at 0.5 µM",-38.4% and 3.8%
same,inhibition,"[15]; measured here: cisplatin combination, at 5 µM",-8.44% and 23.3%
same,inhibition,"[16]; BGB combination, concentration series, at 5 µM",0.199% and 30.8%
same,inhibition,[16]; at 0.5 µM,-7.51% (inactive) and -1.85% (inactive)
same,inhibition,"[16]; cisplatin combination, concentration series, at 5 µM",21% and 30.8%
same,inhibition,[17]; at 0.5 µM,4.47% (inactive) and 4% (inactive)
same,inhibition,"[17]; measured here: combo with BGB IC20, at 0.5 µM",8.04% and 0.536%
same,inhibition,"[17]; measured here: combo with cisplatin IC20, at 0.5 µM",-1.54% and 9.6%
same,inhibition,[18]; at 0.5 µM,4.38% (inactive) and 12.8% (inactive)
same,inhibition,"[18]; cisplatin combination, at 0.5 µM",-7.78% and 20.7%
same,inhibition,"[18]; cisplatin combination, at 5 µM",-10.7% and 73.5%
same,inhibition,"[18]; measured here: BGB IC40 combination 0.05 uM, at 0.05 µM",4.05% and -2.15%
same,inhibition,"[18]; single agent, at 5 µM",24.6% and 32.9%
same,inhibition,[19]; at 0.5 µM,7.96% (inactive) and 7.04% (inactive)
same,inhibition,"[19]; cisplatin combo, at 5 µM",43.6% and 67.7%
same,inhibition,"[19]; measured here: BGB IC40 combination, at 0.05 µM",-7.17% and -10.2%
same,inhibition,[19]; [28],5.88% and 41.6%
same,inhibition,"[19]; single agent, at 5 µM",30.6% and 7.16%
same,inhibition,[20]; at 0.5 µM,12.1% (inactive) and 5.27% (inactive)
same,inhibition,[20]; [26],-6.11% and -18%
same,inhibition,[20]; [27],19.9% and 16.9%
same,inhibition,"[20]; single agent, at 0.05 µM",13.3% and -6.35%
same,inhibition,"[20]; single agent, at 5 µM",14.5% and 19.2%
